# 3T3 cytotox – NIH 3T3 cell cytotoxicity | NIH 3T3 viability, CellTiter-Glo ATP luminescence, 48-72 h | Potency, µM (top dose mostly 96.7 µM), without a hit: at the top dose activity change, negative = cytotoxicity, most hits filed as inhibitors | 94,000 compounds, 4.3% hits; note: % is set by controls: 0 for no effect and ±100 for the full control effect; nearly all actives have a fitted effect of over 55% in size
#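 Cytotoxicity was measured by CellTiter-Glo ATP luminescence after 48 or 72 h compound exposure at 37 °C. Mouse NIH 3T3 fibroblasts were seeded at 400 cells/well and dosed by 23 nL pin transfer.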
# HEK cytotox – kills HEK 293 cells; Potency, µM (titrated, usually from 115 µM), without a hit: top-dose activity change, negative = cytotoxicity, hits mostly inhibitors; HEK 293 viability, ATP luminescence (CellTiter-Glo), 48-72 h; 94,000 compounds, 6.6% hits; AID 1345083; note: % is set by controls: 0 for no effect and ±100 for the full control effect; nearly all actives have a fitted effect of over 60% in size
#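 HEK 293 cells seeded at 250 cells/well were exposed to compound for 48 or 72 hr at 37 degree Celsius. Viability taken as ATP content by CellTiter-Glo luminescence.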
# hNpr1 antagonist – antagonists of human natriuretic peptide receptor Npr1; 76,000 compounds, 1.6% hits; HEK293 hNpr1 GloSensor cGMP, ANP-stimulated luminescence; Potency, µM (highest dose often 46.3 µM), for inactives: at the highest dose activity change, negative = inhibition, actives largely listed as inhibitors; P16066; calls by dose curve; note: % is set by controls: 0 for no effect and ±100 for the full control effect; nearly all actives have a fitted effect of over 60% in size
#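 HEK293 cells stably expressing human Npr1 and cGMP GloSensor pGS-40F, loaded 2 h with 2% GloSensor reagent, given compound 30 min at room temperature. Luminescence read before and 20 min after 0.1 nM hNppA.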
# Luciferase inh – Photinus pyralis luciferase inhibition; P08659; AID 1347043; Potency, µM (doses to about 115 µM), actives largely listed as inhibitors; 76,000 compounds, 2.5% hits; purified P. pyralis luciferase, luminescence, biochemical; note: % is set by controls: 0 for no effect and ±100 for the full control effect; nearly all actives have a fitted effect of over 65% in size
#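 Luminescence read by CCD imager after adding enzyme (10nM final) to wells holding compound, titrated in qHTS. Substrates 10uM each D-luciferin and ATP; buffer 50mM Tris acetate pH 7.5, 10mM Mg acetate, Tween-20, BSA.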
# GPT2 inhibitor – blocks human glutamate pyruvate transaminase 2; Potency, µM (titrated, usually from 57.7 µM), inactives show at the top dose activity change, negative = inhibition, actives largely listed as inhibitors; Recombinant GPT2, coupled pyruvate oxidase/HRP Amplex Red fluorescence; AID 1671188; 100,000 compounds, 0.25% hits; note: % is set by controls: 0 for no effect and ±100 for the full control effect; nearly all actives have a fitted effect of over 60% in size
#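 Recombinant GPT2 (10ng/uL) with 250uM a-KG and 2mM L-alanine, 30 min at room temperature, in HEPES pH 7.5 buffer. Pyruvate detected by pyruvate oxidase/HRP/Amplex Red fluorescence after 30 min in the dark; AOA (50uM) as positive control.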
# Npr1 antag conf – confirmation of human Npr1 natriuretic peptide receptor antagonists; shares compounds with hNpr1 antagonist; HEK293 hNpr1 cGMP GloSensor luminescence, ANP-stimulated; Potency, µM (doses to about 57.6 µM), for inactives: at the top dose activity change, negative = inhibition, most hits filed as inhibitors; 1,400 compounds, 76% hits; AID 1347044; calls by dose curve; note: nearly all actives have a fitted effect of over 70% in size
# Npr2 selectivity – selectivity test of Npr1 antagonists against human Npr2 | 1,400 compounds, 67% hits | HEK293 hNpr2 GloSensor cGMP luminescence, CNP-stimulated | Potency, µM (top dose mostly 57.6 µM), inactives show at the top dose activity change, negative = inhibition, hits mostly inhibitors | shares compounds with hNpr1 antagonist | AID 1347046; calls by dose curve; note: nearly all actives have a fitted effect of over 70% in size
# Target sequence (P20594 whole entry, looked up): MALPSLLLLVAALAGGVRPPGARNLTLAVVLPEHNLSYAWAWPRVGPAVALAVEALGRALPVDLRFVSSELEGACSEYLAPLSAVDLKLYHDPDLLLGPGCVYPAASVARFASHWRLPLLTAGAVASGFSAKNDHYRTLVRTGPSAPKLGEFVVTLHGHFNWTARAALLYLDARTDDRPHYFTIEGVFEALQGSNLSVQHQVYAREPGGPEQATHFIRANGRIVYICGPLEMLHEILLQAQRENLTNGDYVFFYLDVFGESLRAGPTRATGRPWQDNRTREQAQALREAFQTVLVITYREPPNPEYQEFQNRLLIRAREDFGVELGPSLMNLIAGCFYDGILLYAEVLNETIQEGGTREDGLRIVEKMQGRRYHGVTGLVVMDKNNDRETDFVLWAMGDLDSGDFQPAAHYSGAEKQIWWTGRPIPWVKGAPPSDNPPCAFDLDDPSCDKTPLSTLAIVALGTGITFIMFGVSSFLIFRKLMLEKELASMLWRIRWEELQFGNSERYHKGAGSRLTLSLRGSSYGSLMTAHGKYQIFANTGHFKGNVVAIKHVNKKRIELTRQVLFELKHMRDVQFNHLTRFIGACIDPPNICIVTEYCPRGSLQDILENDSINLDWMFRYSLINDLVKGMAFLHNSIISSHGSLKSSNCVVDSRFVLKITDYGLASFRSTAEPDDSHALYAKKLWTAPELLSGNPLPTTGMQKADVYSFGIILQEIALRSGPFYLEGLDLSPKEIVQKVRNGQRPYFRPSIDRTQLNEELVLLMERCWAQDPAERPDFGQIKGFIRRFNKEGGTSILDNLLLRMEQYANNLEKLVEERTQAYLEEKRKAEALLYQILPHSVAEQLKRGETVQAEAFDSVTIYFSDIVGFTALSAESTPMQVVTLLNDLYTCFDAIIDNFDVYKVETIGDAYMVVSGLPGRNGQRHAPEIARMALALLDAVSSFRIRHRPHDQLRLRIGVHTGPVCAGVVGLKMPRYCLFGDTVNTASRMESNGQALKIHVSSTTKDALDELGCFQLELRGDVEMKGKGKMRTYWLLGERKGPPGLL
# FLuc counter – inhibits firefly luciferase, false Npr1 antagonist flag | shares compounds with hNpr1 antagonist | purified FLuc enzyme, luminescence, Km substrate | Potency, µM (titrated, usually from 57.6 µM), without a hit: top-dose activity change, negative = inhibition, actives largely listed as inhibitors | 1,400 compounds, 0.7% hits; note: series mostly up to about 58 µM; 0% is about no effect
# GloSensor ctrl – counter-screen for Npr1 antagonists: GloSensor control cell line; shares compounds with hNpr1 antagonist; 1,400 compounds, 69% hits; Potency, µM (doses to about 57.6 µM), for inactives: at the top dose activity change, negative = inhibition, actives largely listed as inhibitors; HEK293 GloSensor cGMP, SNP-stimulated, luminescence; calls by dose curve; note: % is set by controls: 0 for no effect and ±100 for the full control effect; nearly all actives have a fitted effect of over 70% in size
# An asterisk follows results filed as active; i = inactive; ? = inconclusive; · = not tested or not shown; [ ] = dose if it differs, or a comment. The list is not random: actives were taken first. Their share in the collection is about 10%. Unless noted, calls come from the whole dose curve; as a rule, active = well fitted curve in the direction sought with a large enough effect; inconclusive = small, poorly fitted or top-dose-only effect, or another doubt; inactive = no such curve, though single readings can be large; an effect the other way counts as inactive or inconclusive. Potency is the fitted concentration of half-maximal effect.
SMILES,3T3 cytotox,HEK cytotox,hNpr1 antagonist,Luciferase inh,GPT2 inhibitor,Npr1 antag conf,Npr2 selectivity,FLuc counter,GloSensor ctrl
COc1ccc(C(=O)N2CCCC2C(=O)N2CCC(N3CCCC3=O)CC2)cc1 (stereo unspecified),2%,i,·,·,i,·,·,·,·
O=C(CC1CCCCN(Cc2ccccc2)C1=O)N1CCN(c2ccc(F)cc2)CC1 (stereo unspecified),-27%,?,11µM*,i,i,24µM*,22µM*,1%,22µM*
O=C1N(Cc2cccnc2)C[C@H]2CN(Cc3ccc(C(F)(F)F)cc3)CCN12,?,?,10µM*,i,2%[88.5 µM],13µM*,18µM*,2%[86.2 µM],13µM*
O=C(Nc1ccccc1F)N1CC2CCC(C1)N2Cc1cccc(-c2ccsc2)c1,?,?,·,·,-2%,·,·,·,·
O=C(Nc1ccccc1)N1CCC(C(=O)N2CCCC(c3nc4ncccc4[nH]3)C2)CC1 (stereo unspecified),-17%,-10%,·,·,i,·,·,·,·
CCCCNC(=O)c1cccc(-c2cc(N3CCN(C)CC3)nc(N)n2)c1,-8%,?,?,i,-6%,?,-28%,1%,?
CCOc1ccc(CC(=O)N2CCC(Cc3nc(C(C)C)no3)CC2)cc1OCC,?,?,0%,i,2%,·,·,·,·
CC1=NS(=O)(=O)N(C)C=C1C(=O)OCc1nc(-c2ccc(Br)cc2)no1,?,?,10µM*,i,?,11µM*,14µM*,-12%,11µM*
O=C(NC1CCCCCC1)c1csc(N2CCN(c3ccccc3)CC2)n1,?,?,?,i,i,24µM*,?,-15%,?
CC(=O)N1CC(CN2C(=O)c3c(c(C)nn3-c3ccccc3)C2C)C1 (stereo unspecified),-29%,?,·,·,·,·,·,·,·
COc1cccc(CN2CCC(Oc3ccc(-c4noc(C5CC5)n4)cc3)C2)c1 (stereo unspecified),?,40µM*,11µM*,i,-4%,?,?,-19%,27µM*
O=C1NC2(CCN(Cc3ccccc3C(F)(F)F)C2)Oc2ccccc21 (stereo unspecified),-3%,-3%,4%,i,-16%,·,·,·,·
COc1ccc(C(=O)N2CCC(Cc3nc(-c4ccc(F)cc4)no3)CC2)c(C)c1,?,?,1.4µM*,i,1%,1.5µM*,2.2µM*,0%,1.7µM*
CCN1c2cc(C(=O)Nc3ccc(C)cc3C)ccc2C(=O)N2CCCCCC21 (stereo unspecified),?,?,0%,i,1%,·,·,·,·
O=C(c1ccc2c(c1)OCO2)N1CCCC1c1nnc2n1CCNC2 (stereo unspecified),-10%,-18%,·,·,-8%,·,·,·,·
CCOc1ccc(C(=O)N2CCN(c3cc(-c4ccc(Cl)cc4)[nH]n3)CC2)cc1OCC,22µM*,20µM*,2.2µM*,i,-15%,7.7µM*,14µM*,-1%,9.7µM*
Cc1nn(-c2ccc(C(F)(F)F)cc2)c(C)c1[C@@H]1C=C[C@@H](NC(=O)COc2ccccc2)C1,?,?,-24%,i,-4%,·,·,·,·
COc1ccc(C(=O)N2CCN(c3cc(-c4ccc(F)cc4)[nH]n3)CC2)cc1,?,?,?,i,i,22µM*,24µM*,3%,27µM*
O=S(=O)(c1ccccc1C(F)(F)F)N1CC(c2nc(-c3ccncc3)no2)C1,?,?,-28%,i,?,·,·,·,·
O=C(O)CCn1ncc2cc(OCC3CCN(C(=O)C4CC4)CC3)ccc21,?,i,8%[70.6 µM],?,4%[88.5 µM],·,·,·,·
COc1ccc(CCC(=O)N2CCCC(n3cc(-c4nc(-c5ccccc5)no4)nn3)C2)cc1 (stereo unspecified),?,?,13µM*,?,i,24µM*,24µM*,12µM*,24µM*
CCCCCCN(CCC(=O)NCCc1ccccc1)C(=O)c1cc(C)oc1C,?,8.9µM*,16µM*,i,-11%,?,?,-21%,?
COc1cc(NC(=O)Cn2c(N(C)Cc3ccccc3)nc(C)cc2=O)cc(OC)c1,?,16µM*,7.9µM*,i,-15%,11µM*,12µM*,0%,6.9µM*
COc1ccc(-c2cn3cc(C(=O)NCc4cccc(OC)c4)nc3s2)cc1,?,?,·,·,i,·,·,·,·
COc1ccccc1CNC(=O)C1CCN(c2nccc(Nc3ccccc3F)n2)CC1,?,?,·,·,i,·,·,·,·
SMILES,3T3 cytotox,HEK cytotox,hNpr1 antagonist,Luciferase inh,GPT2 inhibitor,Npr1 antag conf,Npr2 selectivity,FLuc counter,GloSensor ctrl
CC1Oc2ccc(NC(=O)Cc3cccs3)cc2CN(Cc2ccc(Cl)cc2)C1=O (stereo unspecified),40µM*,?,14µM*,i,-26%,27µM*,27µM*,3%,24µM*
COc1cccc(-c2cn3cc(C(=O)NCc4ccccc4F)nc3s2)c1,-25%,?,·,·,-3%,·,·,·,·
Cc1noc(C)c1[S+](=O)([O-])N1CCc2nc(-c3ccccc3)nc(-c3ccc(Cl)cc3)c2C1,i,-6%,·,·,-1%,·,·,·,·
CCCn1cc(C(=O)NCC2COc3cc(OC)ccc3C2)c(C)n1 (stereo unspecified),?,?,11µM*,i,i,19µM*,22µM*,-1%,19µM*
CN(C)C[C@@H]1CN(c2ccncn2)C[C@H]1NC(=O)c1cnco1,-2%,i,2%,i,1%,·,·,·,·
COc1ccc(C2(C(=O)N3CCC(Cc4nc(-c5ccccc5)no4)CC3)CC2)cc1,?,?,7.9µM*,i,i,7.7µM*,9.7µM*,0%,9.7µM*
Cn1nc(C(=O)NC2CCN(c3cc(-c4cccs4)[nH]n3)C2)c2ccccc21 (stereo unspecified),?,?,0%,i,?,·,·,·,·
